Compound activity as filed in PubChem BioAssay.
Shown are actives, neighbours in structure and some others; about 19% of the full set was active somewhere.
TDP1 cell noCPT = qHTS for Inhibitors of human tyrosyl-DNA phosphodiesterase 1 (TDP1): qHTS in cells in absence of CPT | DT40 Tdp1-/- hTDP1 cells, no CPT, ATP luminescence, 48 h | Potency, µM (highest dose often 46.2 µM), for inactives: at the highest dose activity change, negative = growth inhibition, most hits filed as inhibitors | 420,000 tested, 15% active | AID 686978, 2013; note: potency is the fitted concentration of half-maximal effect; nearly all actives have a fitted effect of over 55% in size
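Chicken DT40 Tdp1-/- cells complemented with human TDP1, screened without camptothecin (DMSO vehicle only), 400 cells/well. Compounds pin-transferred, cells incubated at 37 °C for at least 48 hr. Growth read as ATP-dependent luminescence (CellTiter-Glo, 30 min at RT).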
TDP1 cell CPT = DT40-hTDP1 cell growth loss with CPT | chicken DT40 Tdp1-/-;hTDP1 cells + 20 nM CPT, ATP luminescence, 48 h | Potency, µM (titrated, usually from 46.2 µM), inactives show at the top dose activity change, negative = growth inhibition, usual class: inhibitors | 420,000 tested, 12% active; note: potency is the fitted concentration of half-maximal effect; nearly all actives have a fitted effect of over 55% in size
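Cell growth measured by CellTiter-Glo luminescence after a minimum 48 h, 37 C compound exposure with 20 nM CPT in Tdp1-knockout DT40 cells stably expressing hTDP1, seeded 400/well; qHTS titration format.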
ELG1 DNA repair = ELG1-dependent DNA repair inhibition | HEK293T ELG1-luciferase reporter, luminescence, 16 h; DNA damage induced by 5-fluorouridine | Potency, µM (series often up to 46.1 µM), without a hit: at the top dose activity change, negative = inhibition, hits mostly inhibitors | 330,000 tested, 2.3% active; note: potency is the fitted concentration of half-maximal effect; nearly all actives have a fitted effect of over 55% in size
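Reporter activity after DNA damage by 5-fluorouridine is monitored. Compound-treated cells incubate 16 hr at 37 °C, then ONE-Glo is added for 30 min before luminescence reading.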
IL-1B inflam inh = inhibitors of inflammasome signaling (IL-1 beta secretion). THP-1 LPS/ATP IL-1B secretion, AlphaLISA, 16 h; active compounds read low. activity change, % at 57.5 µM. 360,000 tested, 4.7% active. AID 743279; in the data active = activity change below about -50%; inconclusive = mostly about -30% to -49%
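Secreted IL-1B measured by AlphaLISA bead assay after 16 h compound exposure of THP-1 cells; compounds (final up to 57.5 uM) added 1 h before LPS (250 ng/mL) and ATP (1.25 mM) stimulation; lower signal means less secretion.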
HT1080-NT tox = kills 2HG-producing HT-1080-NT fibrosarcoma cells; HT-1080-NT fibrosarcoma viability, CellTiter-Glo ATP luminescence, 48 h; Potency, µM (doses to about 46.1 µM), inactives show at the highest dose activity, negative = less viability, actives largely listed as cytotoxic; 360,000 tested, 1.6% active; AID 686970;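 note: NT is the 2HG producing partner of a matched IDH1 knockdown line; potency is the fitted concentration of half-maximal effect; 0% = DMSO-treated cells and -100% = media-only wells without cells; nearly all actives have a fitted effect of over 55% in size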
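Fibrosarcoma NT cells, 750 per well in 5% FBS RPMI, were exposed to compound for 48 hours. Viability: CellTiter-Glo luminescence.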
HT1080 IDH1KD tx = toxicity to HT-1080 IDH1 knockdown cells (counter line); 360,000 tested, 2% active; HT-1080 IDH1 knockdown viability, ATP luminescence, 48 h; Potency, µM (series often up to 46.1 µM), for the others: top-dose activity, negative = toxicity, usual class: cytotoxic;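 note: potency is the fitted concentration of half-maximal effect; 0% = DMSO wells and -100% = cell-free medium wells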
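% activity derives from luminescence (CellTiter-Glo), normalised to DMSO and no-cell wells. HT-1080-IDH1KD cells, 750/well, had 48 h compound exposure at 37 °C.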
* = called active by the depositor; u = inconclusive; x = no result shown; ! = a repeat was not active; [ ] = another dose, or the depositor's remark. Unless noted, calls come from the whole dose curve; as a rule, active = well fitted curve in the direction sought with a large enough effect; inconclusive = small, poorly fitted or top-dose-only effect, or another doubt; inactive = no such curve, though single readings can be large; an effect the other way counts as inactive or inconclusive. Unless noted, % is set by controls: 0 for no effect and ±100 for the full control effect.

SMILES	TDP1 cell noCPT	TDP1 cell CPT	ELG1 DNA repair	IL-1B inflam inh	HT1080-NT tox	HT1080 IDH1KD tx
CN(C)S(=O)(=O)c1ccc(S(=O)(=O)N2CCCC(C(=O)NC3CCCC3)C2)cc1 (centres undefined)	2.9µM*	u	-8%	1	16%	26%
O=C(CSc1nnc(CNC(=O)c2cccs2)o1)Nc1ccc(F)cc1F	19%	-7%	7%	25	5%	7%
CC(C)Oc1ccc(CNC(=O)c2ccc3nc(SCc4ccc(F)cc4)n(C)c3c2)cc1	u	-19%	x	x	x	x
COc1ccc(-c2csc(C(O)c3ccc(F)c(OC)c3)n2)cn1 (centres undefined)	23µM*	16µM*	x	-16	-24%	-29%
O=C(Nc1ccccc1Oc1ccccc1)c1cccc([N+](=O)[O-])c1	u	-18%	-20%	0	-1%	-1%
COC(=O)c1cccc(OCCCN2CCC(C(O)(c3ccccc3)c3ccccc3)CC2)c1	u	u	x	0	u	16µM*
CCOC(=O)C(C)NC(=O)C(NC(=O)C1CCC(CC)CC1)C(C)C (centres undefined)	u	15µM*	x	6	1%	-1%
O=C1C=C(c2cnc3ccccc3c2)C[C@@H](c2ccc3c(c2)OCO3)C1	u	21µM*	u	u	-8%	-16%
CCOC(=O)c1c(C)[nH]c(C)c1S(=O)(=O)N(C)CC(=O)Nc1ccc(C)c(N(C)C)c1	-17%	-22%	x	x	x	x
CCOc1ccc(C(=O)Nc2ccc(S(=O)(=O)N3C[C@@H]4C[C@@H](C3)c3cccc(=O)n3C4)cc2)cc1	12µM*	21µM*	15%	29	u	23µM*
CC(CN1CCCCC1)NC(=O)c1cccs1 (centres undefined)	-5%	0%	-7%	0	-1%	-1%
COc1ccccc1NS(=O)(=O)c1ccc(NC(C)=O)cc1	-24%	-30%	2%	12	3%	-1%
O=C(CNC(=O)c1cccnc1)c1ccc(F)cc1	8%	-2%	x	x	x	x
O=[N+]([O-])c1c(C(Cl)Cl)nn(-c2ccc(Cl)cc2)c1N1CCCCC1	16µM*	u	2%	0	-9%	-7%
COc1cc(Cl)c(C)cc1NC(=O)CC(c1ccc(F)cc1)N1Cc2ccccc2C1=O (centres undefined)	18µM*	23µM*	x	x	x	x
C=CCn1c(SCC(N)=O)nc2scc(-c3ccc(C)o3)c2c1=O	8%	-11%	u	36	-5%	-1%
O=C(O)c1cccc(S(=O)(=O)Nc2ccc(N3CCCCC3)cc2)c1	7%	-22%	u	19	9%	17%
N#Cc1cccc(-c2cncnc2-n2ccnc2)c1	15%	6%	x	x	x	x
Cc1[nH]n(-c2ccccc2)c(=O)c1/C=N/N1C(=O)c2cccc3cccc(c23)C1=O	16µM*	u	u	83	u	u
Cc1cccc(C)c1NC(=O)C1(C)CN(S(C)(=O)=O)CC(=O)N1CCc1ccccc1F (centres undefined)	13%	8%	x	-3	-12%	-7%
C/C(=N\NC(=O)c1c(Cl)c(C)nn1C)c1cccc(NC(=O)C2CCCC2)c1	u	u	u	u	-16%	-23%
CC1CCN(Cc2c(C(=O)N/N=C/c3cc(Br)ccc3O)nnn2-c2nonc2N)CC1	5.8µM*	5.8µM*	2.6µM*	110	3.7µM*	2.3µM*
Cc1cccc(C)c1NC(=O)C(C)N1CCCCC1 (centres undefined)	5%	-1%	3%	13	11%	7%
O=C(NCCN1CCc2ccccc2C1)Nc1ccc([N+](=O)[O-])cc1	23µM*	u	u	1	-3%	-4%
Nc1ccccc1C(=O)NNc1c2ccccc2nc2ccccc12	13µM*	u	u	-2	-10%	-16%
SMILES	TDP1 cell noCPT	TDP1 cell CPT	ELG1 DNA repair	IL-1B inflam inh	HT1080-NT tox	HT1080 IDH1KD tx
Cc1nc(SCCC(=O)O)c2cc(-c3ccccc3)sc2n1	u	-18%	u	-3	7%	3%
Cc1ccc(S(=O)(=O)N(C)C)cc1-n1c(SCC(=O)Nc2ccc(F)cc2Cl)nc2ccccc2c1=O	16µM*	21µM*	u	13	-1%	0%
CC(C)Cc1nc(N2CCN(C(=O)C(C)C)CC2)c(C#N)c2c1CCC2	u	21µM*	-10%	-12	0%	-17%
COc1cc(/C=C2/CC/C(=C/c3ccc(O)c(OC)c3)C2=O)ccc1O	u	21µM*	u	-17	18µM*	21µM*
Cc1ccc(SCC(=O)NN2C(=O)c3ccccc3C2=O)cc1	-5%	1%	11%	13	18%	26%
OC1(c2cccc(C(F)(F)F)c2)CCN(c2ccc(-c3ccccc3)nn2)CC1	-22%	-29%	u	-5	0%	6%
CCCCn1nnnc1C(c1cc2ccccc2o1)N(CCN(C)C)Cc1ccccc1 (centres undefined)	16µM*	26µM*	x	u	18µM*	21µM*
O=S(=O)(NCc1nnc2c(C(F)(F)F)cc(Cl)cn12)c1ccccc1	-4%	1%	17%	7	1%	1%
Cc1nc2sccn2c(=O)c1CCN1CCC(=C(c2ccccc2)c2ccc(F)cc2)CC1	12µM*	13µM*	-7%	x	x	x
Cc1cc(SCC(=O)N/N=C/c2ccc(O)c(O)c2)nc2ccccc12	u	u	u	10	-29%	u
O=c1c(C(c2ccc(Br)cc2)c2c(O)nc3n(c2=O)CCS3)c(O)nc2n1CCS2	2%	10%	6%	-69*	3%	4%
CC(C)NC(=O)c1cc(-c2ccc(F)cc2OC(C)C)n[nH]1	u	-23%	x	-22	19%	7%
COc1ccc2nc(NC(=O)c3c(C)noc3C)sc2c1	9%	-9%	u	-3	-1%[9.24 µM]	1%
O=C(NCc1cccnc1)C(=O)NCC(c1ccco1)N1CCN(c2ccc(F)cc2)CC1 (centres undefined)	16µM*	23µM*	-20%	6	0%	-4%
N#Cc1nc(COc2ccc(F)cc2)oc1NCCCn1ccnc1	u	-25%	-1%	6	-3%	-14%
CCCCNc1c(-c2ccc(OC)c(SC(C)CC)c2)nc2ccc(C)cn12 (centres undefined)	18µM*	18µM*	7.3µM*	-100*!	21µM*	u
